Experimental findings from ChEMBL document CHEMBL1961873, “Compounds: GSK PKIS; Assays: Nanosyn kinase panel” (2012) are described below.

Values joined by “and” are separate entries in the source; they are usually repeats but may differ in a detail not shown here. Equal entries are not always repeated.

The target of experiment [1] is Mitogen-activated protein kinase kinase kinase kinase 4 (Homo sapiens) (UniProt O95819). The settings on record: at 1 µM.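 Note: reported figure is an averaged inhibition value.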
In experiment [2] the target is Dual specificity mitogen-activated protein kinase kinase 1 (Homo sapiens) (UniProt Q02750). The settings on record: at 0.1 µM.
Experiment [3] shares this target. The settings on record: at 1 µM.
The target of experiment [4] is Misshapen-like kinase 1 (Homo sapiens) (UniProt Q8N4C8). The settings on record: at 0.1 µM.
Experiment [5] shares this target. The settings on record: at 1 µM.
In experiment [6] the target is T1, Serine/threonine-protein kinase 4 (Homo sapiens) (UniProt Q13043).
T1 sequence (whole entry): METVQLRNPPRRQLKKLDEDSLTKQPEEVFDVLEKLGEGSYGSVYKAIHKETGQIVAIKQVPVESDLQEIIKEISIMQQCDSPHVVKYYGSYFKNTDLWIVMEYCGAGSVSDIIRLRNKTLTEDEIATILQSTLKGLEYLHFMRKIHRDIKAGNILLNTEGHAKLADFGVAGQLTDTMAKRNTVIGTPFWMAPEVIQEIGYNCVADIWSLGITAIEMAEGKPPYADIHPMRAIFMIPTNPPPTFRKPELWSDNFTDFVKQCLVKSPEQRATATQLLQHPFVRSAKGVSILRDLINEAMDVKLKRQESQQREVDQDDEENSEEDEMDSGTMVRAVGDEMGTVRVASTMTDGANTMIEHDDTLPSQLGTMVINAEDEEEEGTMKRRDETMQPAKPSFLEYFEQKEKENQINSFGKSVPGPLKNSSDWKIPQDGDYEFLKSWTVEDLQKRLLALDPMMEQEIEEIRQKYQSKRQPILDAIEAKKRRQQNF
The settings on record: at 0.1 µM.

Experiment [7] has as its target T1, Serine/threonine-protein kinase 4 (Homo sapiens). The settings on record: at 1 µM.
Experiment [8] concerns the target T2, Serine/threonine-protein kinase 3 (Homo sapiens) (UniProt Q13188).
T2 sequence (whole entry): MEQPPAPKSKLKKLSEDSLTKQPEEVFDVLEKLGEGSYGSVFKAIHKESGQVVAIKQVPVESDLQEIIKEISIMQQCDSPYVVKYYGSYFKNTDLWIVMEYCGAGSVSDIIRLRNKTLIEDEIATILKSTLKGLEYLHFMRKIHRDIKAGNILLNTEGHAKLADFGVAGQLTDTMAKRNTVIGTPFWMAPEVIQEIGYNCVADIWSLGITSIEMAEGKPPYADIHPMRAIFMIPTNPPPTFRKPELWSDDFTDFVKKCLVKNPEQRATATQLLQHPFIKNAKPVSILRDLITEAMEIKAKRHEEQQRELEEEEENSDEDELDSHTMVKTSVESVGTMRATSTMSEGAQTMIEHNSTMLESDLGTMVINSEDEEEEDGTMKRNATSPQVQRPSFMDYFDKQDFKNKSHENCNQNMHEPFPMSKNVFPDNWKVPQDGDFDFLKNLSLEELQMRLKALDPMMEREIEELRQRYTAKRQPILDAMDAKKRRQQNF
The settings on record: at 0.1 µM.

Experiment [9] deals with T2, Serine/threonine-protein kinase 3 (Homo sapiens). The settings on record: at 1 µM.
Experiment [10] has as its target Serine/threonine-protein kinase 26 (Homo sapiens) (UniProt Q9P289). The settings on record: at 0.1 µM.
For experiment [11] the target is unchanged. The settings on record: at 1 µM.
In experiment [12] the target is Serine/threonine-protein kinase PAK 1 (Homo sapiens) (UniProt Q13153). The settings on record: at 0.1 µM.
Experiment [13] has the same target. The settings on record: at 1 µM.
Experiment [14] addresses Serine/threonine-protein kinase PAK 2 (Homo sapiens) (UniProt Q13177). The settings on record: at 0.1 µM.
Experiment [15] has the same target. The settings on record: at 1 µM.
The target of experiment [16] is Serine/threonine-protein kinase PAK 3 (Homo sapiens) (UniProt O75914). The settings on record: at 0.1 µM.
Experiment [17] shares this target. The settings on record: at 1 µM.
In experiment [18] the target is Serine/threonine-protein kinase PAK 5 (Homo sapiens) (UniProt Q9P286). The settings on record: at 0.1 µM.
Experiment [19] has the same target. The settings on record: at 1 µM.
The target of experiment [20] is Serine/threonine-protein kinase PAK 6 (Homo sapiens) (UniProt Q9NQU5). The settings on record: at 0.1 µM.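 Note: mean PAK6 inhibition reported from the GSK PKIS screen.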
Sequence of Serine/threonine-protein kinase PAK 6 (Homo sapiens) (Q9NQU5 whole entry, looked up): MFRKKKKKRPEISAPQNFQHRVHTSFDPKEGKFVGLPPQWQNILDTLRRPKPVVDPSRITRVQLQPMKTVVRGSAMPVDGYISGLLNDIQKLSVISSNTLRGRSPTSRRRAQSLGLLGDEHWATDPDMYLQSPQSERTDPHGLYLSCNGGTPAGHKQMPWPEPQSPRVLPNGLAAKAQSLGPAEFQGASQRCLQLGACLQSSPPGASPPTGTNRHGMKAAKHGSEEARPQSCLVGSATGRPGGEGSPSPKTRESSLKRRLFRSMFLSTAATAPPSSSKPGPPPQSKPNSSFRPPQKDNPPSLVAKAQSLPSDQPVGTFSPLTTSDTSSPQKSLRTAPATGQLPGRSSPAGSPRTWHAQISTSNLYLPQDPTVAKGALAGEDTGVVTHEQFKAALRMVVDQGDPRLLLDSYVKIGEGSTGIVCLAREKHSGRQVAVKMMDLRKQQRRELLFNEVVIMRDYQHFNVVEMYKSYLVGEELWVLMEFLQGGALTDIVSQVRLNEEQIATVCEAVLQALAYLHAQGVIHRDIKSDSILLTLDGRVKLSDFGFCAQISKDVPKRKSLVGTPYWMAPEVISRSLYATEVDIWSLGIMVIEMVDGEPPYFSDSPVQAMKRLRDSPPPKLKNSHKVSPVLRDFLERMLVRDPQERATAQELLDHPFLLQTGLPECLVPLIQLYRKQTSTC

Sequence of Serine/threonine-protein kinase 26 (Homo sapiens) (Q9P289 2-416 limits assumed): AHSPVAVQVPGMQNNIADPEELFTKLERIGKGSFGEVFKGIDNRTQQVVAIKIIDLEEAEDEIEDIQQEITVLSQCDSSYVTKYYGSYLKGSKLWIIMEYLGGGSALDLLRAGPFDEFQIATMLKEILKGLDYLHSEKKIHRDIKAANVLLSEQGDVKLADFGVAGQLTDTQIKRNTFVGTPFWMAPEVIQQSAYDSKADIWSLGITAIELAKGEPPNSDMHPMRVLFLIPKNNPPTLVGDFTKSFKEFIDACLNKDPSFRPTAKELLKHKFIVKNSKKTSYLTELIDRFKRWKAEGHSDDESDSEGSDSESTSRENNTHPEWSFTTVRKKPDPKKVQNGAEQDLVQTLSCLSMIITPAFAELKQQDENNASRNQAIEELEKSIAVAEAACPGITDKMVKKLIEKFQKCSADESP
Sequence of Misshapen-like kinase 1 (Homo sapiens) (Q8N4C8 whole entry, looked up): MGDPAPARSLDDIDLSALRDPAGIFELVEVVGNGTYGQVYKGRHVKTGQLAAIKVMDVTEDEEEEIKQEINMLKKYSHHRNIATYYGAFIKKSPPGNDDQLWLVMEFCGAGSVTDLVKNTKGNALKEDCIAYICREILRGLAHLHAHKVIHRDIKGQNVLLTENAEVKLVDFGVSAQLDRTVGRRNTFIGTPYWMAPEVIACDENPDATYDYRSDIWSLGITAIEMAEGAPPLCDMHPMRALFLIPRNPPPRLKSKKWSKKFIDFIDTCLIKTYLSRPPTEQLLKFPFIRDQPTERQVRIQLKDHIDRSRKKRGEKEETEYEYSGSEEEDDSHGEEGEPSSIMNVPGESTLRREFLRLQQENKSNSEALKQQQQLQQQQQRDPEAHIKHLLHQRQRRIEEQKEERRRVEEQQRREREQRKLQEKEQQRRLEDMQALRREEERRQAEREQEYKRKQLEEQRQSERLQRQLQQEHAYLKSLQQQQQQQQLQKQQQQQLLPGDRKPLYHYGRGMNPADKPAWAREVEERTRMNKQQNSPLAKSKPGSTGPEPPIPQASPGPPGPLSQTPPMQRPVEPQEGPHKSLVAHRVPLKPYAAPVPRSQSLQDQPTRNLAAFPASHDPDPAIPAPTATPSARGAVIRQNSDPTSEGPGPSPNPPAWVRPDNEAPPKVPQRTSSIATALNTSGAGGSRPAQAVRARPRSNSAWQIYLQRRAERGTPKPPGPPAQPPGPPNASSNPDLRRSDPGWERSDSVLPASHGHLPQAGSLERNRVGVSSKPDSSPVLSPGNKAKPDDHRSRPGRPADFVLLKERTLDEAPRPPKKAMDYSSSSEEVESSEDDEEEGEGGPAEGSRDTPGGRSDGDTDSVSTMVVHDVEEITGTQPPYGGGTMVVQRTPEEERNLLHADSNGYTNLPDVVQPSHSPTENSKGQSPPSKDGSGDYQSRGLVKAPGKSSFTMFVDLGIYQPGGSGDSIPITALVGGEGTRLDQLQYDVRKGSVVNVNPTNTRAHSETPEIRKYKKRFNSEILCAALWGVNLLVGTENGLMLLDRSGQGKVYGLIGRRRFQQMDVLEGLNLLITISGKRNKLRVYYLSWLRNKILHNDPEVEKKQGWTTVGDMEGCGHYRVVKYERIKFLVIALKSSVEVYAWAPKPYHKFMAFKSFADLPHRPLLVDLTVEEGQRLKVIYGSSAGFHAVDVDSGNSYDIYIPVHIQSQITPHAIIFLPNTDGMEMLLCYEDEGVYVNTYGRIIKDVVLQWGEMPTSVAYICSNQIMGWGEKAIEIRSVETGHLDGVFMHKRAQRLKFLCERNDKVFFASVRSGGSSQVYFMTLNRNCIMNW
Sequence of Serine/threonine-protein kinase PAK 3 (Homo sapiens) (O75914 whole entry, looked up): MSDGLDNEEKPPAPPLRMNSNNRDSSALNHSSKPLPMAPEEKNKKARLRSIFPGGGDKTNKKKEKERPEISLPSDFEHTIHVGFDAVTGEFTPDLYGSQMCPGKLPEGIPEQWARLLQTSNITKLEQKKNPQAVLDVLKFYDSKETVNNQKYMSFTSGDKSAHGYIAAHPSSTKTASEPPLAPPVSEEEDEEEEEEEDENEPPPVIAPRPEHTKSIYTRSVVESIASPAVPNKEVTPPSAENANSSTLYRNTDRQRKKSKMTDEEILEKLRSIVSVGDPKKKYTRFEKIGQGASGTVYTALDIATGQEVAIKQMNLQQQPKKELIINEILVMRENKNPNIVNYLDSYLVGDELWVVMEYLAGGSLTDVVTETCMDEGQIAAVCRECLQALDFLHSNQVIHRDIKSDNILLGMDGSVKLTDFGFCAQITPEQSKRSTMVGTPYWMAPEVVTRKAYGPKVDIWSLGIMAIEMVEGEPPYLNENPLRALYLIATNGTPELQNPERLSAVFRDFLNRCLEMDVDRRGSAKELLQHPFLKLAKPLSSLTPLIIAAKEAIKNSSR
Sequence of Mitogen-activated protein kinase kinase kinase kinase 4 (Homo sapiens) (O95819 2-1239 limits assumed): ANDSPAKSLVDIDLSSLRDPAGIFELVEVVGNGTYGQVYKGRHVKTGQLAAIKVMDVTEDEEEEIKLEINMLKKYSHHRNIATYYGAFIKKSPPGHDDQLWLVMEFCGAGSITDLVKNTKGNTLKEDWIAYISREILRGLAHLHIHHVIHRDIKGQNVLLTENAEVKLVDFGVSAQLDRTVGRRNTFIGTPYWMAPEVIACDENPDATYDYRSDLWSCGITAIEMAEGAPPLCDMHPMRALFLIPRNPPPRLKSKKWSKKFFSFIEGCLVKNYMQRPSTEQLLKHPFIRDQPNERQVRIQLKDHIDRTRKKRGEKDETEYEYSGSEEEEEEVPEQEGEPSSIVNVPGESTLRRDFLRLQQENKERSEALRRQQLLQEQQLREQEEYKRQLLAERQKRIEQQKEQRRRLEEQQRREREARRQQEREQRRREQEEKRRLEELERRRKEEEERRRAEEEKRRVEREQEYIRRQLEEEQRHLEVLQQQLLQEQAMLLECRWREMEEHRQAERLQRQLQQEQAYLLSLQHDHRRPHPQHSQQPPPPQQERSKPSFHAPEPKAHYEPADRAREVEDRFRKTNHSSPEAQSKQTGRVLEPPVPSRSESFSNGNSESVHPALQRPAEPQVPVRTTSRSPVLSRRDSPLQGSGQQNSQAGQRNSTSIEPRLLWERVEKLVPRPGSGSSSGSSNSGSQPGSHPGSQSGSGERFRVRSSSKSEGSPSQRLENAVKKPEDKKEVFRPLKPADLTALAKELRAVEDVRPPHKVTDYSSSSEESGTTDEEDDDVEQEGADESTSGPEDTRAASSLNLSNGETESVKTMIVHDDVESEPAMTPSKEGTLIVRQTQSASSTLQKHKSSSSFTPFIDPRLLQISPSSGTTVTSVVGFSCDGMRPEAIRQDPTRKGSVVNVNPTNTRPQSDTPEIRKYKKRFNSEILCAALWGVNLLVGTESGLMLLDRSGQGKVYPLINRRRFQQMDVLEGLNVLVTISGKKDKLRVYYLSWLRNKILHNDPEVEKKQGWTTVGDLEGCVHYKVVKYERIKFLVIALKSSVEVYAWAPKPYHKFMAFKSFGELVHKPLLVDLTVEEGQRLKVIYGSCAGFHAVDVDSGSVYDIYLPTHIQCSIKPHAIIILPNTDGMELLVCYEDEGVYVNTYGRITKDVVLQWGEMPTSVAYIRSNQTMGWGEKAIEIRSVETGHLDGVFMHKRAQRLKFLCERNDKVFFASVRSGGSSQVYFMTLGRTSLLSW
Sequence of Serine/threonine-protein kinase PAK 1 (Homo sapiens) (Q13153 whole entry): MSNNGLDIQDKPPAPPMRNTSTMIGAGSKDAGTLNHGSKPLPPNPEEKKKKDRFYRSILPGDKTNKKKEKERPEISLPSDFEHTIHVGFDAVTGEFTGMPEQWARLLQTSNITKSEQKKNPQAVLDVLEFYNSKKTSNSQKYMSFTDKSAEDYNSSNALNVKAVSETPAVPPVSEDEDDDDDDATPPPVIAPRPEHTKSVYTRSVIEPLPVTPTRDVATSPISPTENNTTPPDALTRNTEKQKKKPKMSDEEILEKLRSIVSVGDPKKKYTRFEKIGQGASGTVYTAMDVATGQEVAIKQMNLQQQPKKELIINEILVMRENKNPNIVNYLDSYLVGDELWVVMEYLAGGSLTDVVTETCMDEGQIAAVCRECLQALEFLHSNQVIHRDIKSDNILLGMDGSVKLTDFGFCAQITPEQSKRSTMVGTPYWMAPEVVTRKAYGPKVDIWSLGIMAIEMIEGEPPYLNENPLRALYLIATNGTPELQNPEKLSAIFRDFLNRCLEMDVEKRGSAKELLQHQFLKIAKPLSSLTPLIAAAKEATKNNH

Take `Nc1nonc1-c1nc2cnccc2n1C1CC1`: the inhibition was 39.8% and 40% in [1]; 3% and 3.58% in experiment [2]; 6.15% and 7.11% in [3]; 9.13% and 8.38% in [4]; 30.2% and 28.1% in experiment [5]; 6.61% and 2.32% in experiment [6]. Moreover, the inhibition was 23.1% and 15.3% in experiment [7]; 6.77% and 2.58% in experiment [8]; 17.9% and 12.6% in experiment [9]; -0.67% and -1.23% in experiment [10]; -0.64% and -0.44% in [11]; 6.95% and 4.45% in [12]. Further, the inhibition in experiment [13] is 7.1% and 6.44%; in experiment [14], 3.23% and 1.09%; in experiment [15] it was 2.18% and 0.82%; in experiment [16], 4.18% and 2.78%; in experiment [17], 5.29% and 3.12%; in experiment [18] it was 0.47% and 4.24%. The inhibition in [19] was 1.66% and 0.23%; in [20], 7.48% and 3.54%.

Consider `CCOc1ccc2c(-c3ccnc(Nc4cc(OC)cc(C(F)(F)F)c4)n3)cnn2n1`, for which the inhibition is 8.47% in experiment [1]; 0.11% in experiment [2]; 0.8% in experiment [3]; 2.19% in experiment [4]; 6.36% in experiment [5]; 0.03% in experiment [6]. The inhibition is 1.83% in experiment [7]; -0.19% in experiment [8]; 2.45% in experiment [9]; 1.73% in experiment [10]; 1.8% in [11]; 2.05% in experiment [12]. For the same molecule, the inhibition in experiment [13] was 0.59%; in experiment [14] it was -0.62%; in experiment [15] it was 0.03%; in [16], -0.15%; in [17], -0.09%; in experiment [18], 0.09%. For the same molecule, the inhibition in experiment [19] is 8.65%; in experiment [20], -8.96%.

Regarding `CN(c1ccc(NC(=O)NCCN2CCOCC2)cc1)c1ccnc(Nc2ccc(CS(C)(=O)=O)cc2)n1`, the inhibition in [1] is 14.7%; in experiment [2], 5.04%; in experiment [3], 7.12%; in experiment [4], 3.82%; in experiment [5], 7.42%; in experiment [6], 7.84%. Also, the inhibition is 18.8% in experiment [7]; 6.91% in experiment [8]; 13.6% in [9]; -1.2% in experiment [10]; 0.96% in experiment [11]; 4.31% in experiment [12]. Further, the inhibition in experiment [13] was determined as 4.43%; in experiment [14] it was 2.52%; in experiment [15], 1.58%; in [16] it was 4.14%; in [17], 3.94%; in experiment [18], 12.2%. In addition, the inhibition in experiment [19] amounted to 13.5%; in experiment [20], 3.99%.

Turning to `COc1cc2c(cc1Nc1nc(Nc3cccc(F)c3C(N)=O)c3cc[nH]c3n1)N(C(=O)CN1CCN(C(C)C)CC1)CC2`, the inhibition in [1] was 3.14%; in experiment [2] it was 0.13%; in experiment [3] it was 4.11%; in [4] it was 3.15%; in experiment [5], 3.43%; in [6], 0.17%. Besides, the inhibition was found to be 3.77% in experiment [7]; 2.26% in experiment [8]; 2.65% in experiment [9]; 1.63% in experiment [10]; 2.14% in [11]; 5.25% in experiment [12]. In addition, the inhibition in experiment [13] worked out at 8.11%; in experiment [14], 1.01%; in experiment [15], 1.35%; in experiment [16], 2.21%; in experiment [17] it was 5.46%; in experiment [18], 2.45%. In addition, the inhibition is 3.7% in [19] and -9.4% in experiment [20].

Take `c1cnn2ncc(-c3ccnc(NCCCN4CCOCC4)n3)c2c1`: the inhibition is 8.87% in experiment [1]; 4.91% in experiment [2]; 3.9% in [3]; 4.95% in experiment [4]; 12.1% in experiment [5]; 2.04% in experiment [6]. Besides, the inhibition was 1.9% in experiment [7]; 3.76% in experiment [8]; 2.29% in experiment [9]; -1.84% in experiment [10]; -2.39% in [11]; 6.37% in [12]. Moreover, the inhibition in [13] was determined as 4.03%; in experiment [14] it was 1.39%; in [15], 0.34%; in experiment [16], 3.11%; in experiment [17] it was 3.78%; in experiment [18] it was 2.65%. Besides, the results for the inhibition in experiment [19] and in [20] were 1.01% and -0.41%, respectively.

As to `Cc1c2ccc(N(C)c3ccnc(Nc4cccc(S(N)(=O)=O)c4)n3)cc2nn1C`, the inhibition in experiment [1] is 55.2%; in [2] it was 6.31%; in [3], 10.7%; in experiment [4], 12.8%; in experiment [5], 55.3%; in experiment [6], 6.6%. For the same molecule, the inhibition is 8.01% in experiment [7]; 5.78% in experiment [8]; 7.64% in [9]; -1.28% in experiment [10]; -1.81% in experiment [11]; 7.49% in experiment [12]. Moreover, the inhibition in experiment [13] was 5.47%; in [14], 3.47%; in [15], 3.15%; in experiment [16] it was 4.74%; in [17], 7.28%; in [18], 1.63%. The results for the inhibition in [19] and in experiment [20] were -1.02% and 2.18%, respectively.
